This note sets out measurements from PubChem BioAssay AID1422 (Emory University Molecular Libraries Screening Center, 2008).

For orientation: inhibition means the drop in the measured response relative to a control, in per cent.

The campaign covered roughly 260,000 compounds. About 1,300 (0.5%) were called active.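 The calls were made as follows: active = percent inhibition above 40 after rounding to a whole number; inactive = the rest.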 The list comes from a sample in which actives are over-represented; it also holds similar structures and randomly drawn compounds.

For this test, the target named is Prostaglandin E2 receptor EP2 subtype (Homo sapiens) (UniProt P43116). The test can be described thus: human EP2 receptor antagonists, primary screen, TR-FRET cAMP, C6 glioma cells (AID 1422).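 Also: rat C6 glioma host cells with rolipram phosphodiesterase inhibitor present; the protocol text gives 20 µM as final concentration.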 The conditions noted are these: C6 glioma cells expressing human EP2, cAMP TR-FRET; at 25 µM; active compounds read high; cells stimulated with saturating PGE2. On the technique in general: Time-resolved FRET reads energy transfer from a long-lived donor to a nearby acceptor.
Chain of Prostaglandin E2 receptor EP2 subtype (Homo sapiens) (P43116 whole entry, looked up): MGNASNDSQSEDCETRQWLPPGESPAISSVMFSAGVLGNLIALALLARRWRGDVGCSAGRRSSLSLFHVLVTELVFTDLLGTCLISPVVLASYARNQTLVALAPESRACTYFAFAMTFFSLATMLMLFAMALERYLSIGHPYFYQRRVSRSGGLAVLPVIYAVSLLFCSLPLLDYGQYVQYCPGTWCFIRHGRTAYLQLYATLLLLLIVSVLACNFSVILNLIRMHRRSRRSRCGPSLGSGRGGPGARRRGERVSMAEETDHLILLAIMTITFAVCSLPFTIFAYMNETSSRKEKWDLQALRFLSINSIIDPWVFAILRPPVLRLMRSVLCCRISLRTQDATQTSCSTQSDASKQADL
As for `CC1CCc2c(sc3ncn4c(SCC(=O)N5CCc6ccccc65)nnc4c23)C1` (stereo not given), the inhibition is 16.8% (inactive).
The value for `CCCc1[nH]nc2c1C(C1CC=CCC1)C(C#N)=C(N)O2` (stereo not given) was 3.84% (inactive).
Under `CCn1cc(/C=C/c2nc3ccccc3c(=O)n2C)c2ccccc21` stands 16.1% (inactive).
Turning to `COc1ccc(C(O)CN2CCC(O)(c3ccc4c(c3)OCO4)CC2)cc1` (stereo not given), the inhibition was 6.32% (inactive).
Turning to `Cc1cc2cc3c(cc2n2c(SCC(=O)Nc4ccc(Cl)cc4)nnc12)OCCO3`, the inhibition is 19.1% (inactive).
Under `Cc1ccccc1C(=O)Nc1ccc(N2CCCCCC2)cc1` stands -0.3% (inactive).
Turning to `CC(Nc1nc(N2CCOCC2)nc2ccccc12)c1ccccc1` (stereo not given), the inhibition is 7.73% (inactive).
The value for `O=C(/C=C/c1ccc(Cl)c([N+](=O)[O-])c1)c1ccc(O)cc1` was 2.09% (inactive); that for `CC(C)(C)C1=NN(CC(=O)NCc2ccncc2)C(=O)c2cc3ccccc3n2C1` was 4.49% (inactive); that for `COc1ccc(-c2cc(C(F)(F)F)nc(SCCC(=O)N3CCCCC3C)n2)cc1` (stereo not given) was 12.1% (inactive).
As to `CCc1ccc2nc3sc(C(=O)OC)c(N)c3cc2c1`, the inhibition was 11.6% (inactive).
Under `Cc1ccc(-n2c(SCC(=O)NC(C)(C)C)nnc2-c2cccnc2)cc1C` stands 15.1% (inactive); under `Cc1c(O)c(Br)c(C)c(O)c1Br` (tested in a mixture with another compound), 105% (active).
The value for `Cc1ccc(-c2nc3ccccc3[nH]c2=O)cc1` was 12.3% (inactive).
The value for `O=c1oc2ccccc2cc1-c1csc(Nc2cccc(O)c2)n1` was 117% (active).
For the compound `O=C(O)COc1c(Cl)cc(Cl)c2cccnc12`, the inhibition was 16.4% (inactive).
The value for `CC(Sc1nnc(-c2cccnc2)n1-c1ccccc1)C(=O)Nc1ccc(N)cc1` (stereo not given) was 14.6% (inactive); that for `Cc1ncc([N+](=O)[O-])n1Cc1nnc(N)s1` was 11.5% (inactive); that for `Cc1nnc(NC(=O)CN2CCN(C3CCCCC3)CC2)s1` was 13.3% (inactive).
The value for `Cc1ccc(C)c2nc(SCC(=O)Nc3ccccc3-c3ccccc3)c(C#N)cc12` was 13.9% (inactive).
In the case of `O=C(Nc1ccccc1)c1nnsc1S(=O)(=O)c1ccc(Cl)cc1`, the inhibition was 114% (active).
Under `Cn1c(=O)c2cc(S(=O)(=O)NC3(c4ccccc4F)CC3)ccc2n(C)c1=O` stands 10.9% (inactive); under `Cc1cc2ccccc2n1CCNC(=O)COc1ccc2ccccc2c1`, 73.2% (active); under `COc1ccc(-n2nnnc2SCC(=O)Nc2ccc(N(C)C)cc2)cc1`, 8.77% (inactive).
For `CCCN1/C(=C/c2ccc3ccccc3[n+]2CC)Sc2cc(NC(C)=O)ccc21`, the inhibition is 13.2% (inactive).
